Test results as given in PubChem BioAssay (Tox21).
Records with an inconclusive call do not appear. Unmarked numbers belong to inactive results. Activity calls are given as the source filed them. Calls follow the shape of the dose curve; as a rule, active = well fitted activation curve with a large enough effect in the repeat runs; inconclusive = weak or mixed curves; inactive = no such curve, though single readings can be large or run the other way.

target: Nuclear receptor subfamily 1 group I member 2 (Rattus norvegicus) (UniProt Q9R1A7); test: Rat pregnane X receptor (rPXR) activation by small molecules, qHTS assay (AID 1346983); conditions: rPXR luciferase reporter cells, One-Glo luminescence, 24 h; max activation: stronger effect = higher value; also: nearly all actives have a fitted effect of over 20% in size
Sequence (Q9R1A7 whole entry, looked up): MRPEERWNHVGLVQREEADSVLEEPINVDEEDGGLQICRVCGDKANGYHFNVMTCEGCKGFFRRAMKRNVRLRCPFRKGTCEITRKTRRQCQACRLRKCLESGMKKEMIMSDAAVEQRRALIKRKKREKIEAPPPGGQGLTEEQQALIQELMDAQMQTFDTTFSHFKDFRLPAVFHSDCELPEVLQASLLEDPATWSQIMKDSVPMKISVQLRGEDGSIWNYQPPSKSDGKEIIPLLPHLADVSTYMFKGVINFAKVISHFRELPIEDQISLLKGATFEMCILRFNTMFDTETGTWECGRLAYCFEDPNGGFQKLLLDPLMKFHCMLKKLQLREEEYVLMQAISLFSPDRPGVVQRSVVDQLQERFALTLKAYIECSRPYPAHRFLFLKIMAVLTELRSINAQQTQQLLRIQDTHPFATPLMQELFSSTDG
Source text: National Center for Advancing Translational Sciences [NCATS] NIH Chemical Genomics Center [NCGC] U.S. Environmental Protection Agency [EPA] National Institutes of Environmental Health Sciences [NIEHS] National Toxicology Program [NTP] Assay overview: The Pregnane X receptor (PXR), a ligand activated nuclear receptor plays a critical role in the regulation of genes involved in drug metabolism and transporters. PXR binds xenobiotics and when compounds interact with PXR produces enhanced expression of CYP3A genes. In humans PXR activation and CYP3A4 induction can be problematic due to their interactions with co-medicated drugs and decrease their efficacy or increase their own metabolism. However, there are known species-specific differences with regard to PXR activation that should be taken into account when animal PXR data are extrapolated to humans. A cell based rat PXR (rPXR) assay (developed by Puracyp, Inc., CA) was used to assess the activation of rPXR.
Assay Protocol Summary: rPXR cells were dispensed at 2,000 per well in 5uL of assay medium into white, solid-bottom 1536-well plates using a Multidrop Combi dispenser (Thermo Scientific). The assay plates were incubated at 37 C for 5hr before transferring 23 nL of test compounds dissolved in DMSO and positive control via Pintool station (Wako). The assay plates were incubated at 37 C for 24 hr. Then 5ul One-Glo assay reagent (Promega) was added to each plate by a Flying Reagent Dispenser (FRD, Aurora Discovery) and following 30 min incubation at room temperature, luciferase activity was quantified on a ViewLux plate reader (Perkin Elmer).
% is scaled to controls: 0 for no effect and ±100 for the full control effect; potency is read from the fitted curve at half-maximal effect.

SMILES	max activation	Potency
CC(=O)Oc1ccc(C(=C2CCCCC2)c2ccc(OC(C)=O)cc2)cc1	-2.09%	
CCCCC1C(=O)N(c2ccccc2)N(c2ccc(O)cc2)C1=O (stereo not given)	1.09%	
Cc1cc(O)c(C(C)C)cc1Cl	-0.692%	
Cc1cc(OI)c(C(C)C)cc1-c1cc(C(C)C)c(OI)cc1C	0.407%	
CO/N=C1\CN(c2nc3c(cc2F)c(=O)c(C(=O)O)cn3C2CC2)CC1CN (stereo not given)	-0.199%	
C[N+](C)(C)CCOC(N)=O	0.11%	
COc1cc2ncnc(Nc3ccc(F)c(Cl)c3)c2cc1OCCCN1CCOCC1	-4.52%	
O=C(CCCCCCC(=O)Nc1ccccc1)NO	-13.8%	
CCCCCCCCCCCCCCC[C@H](O)[C@@H](N)CO	0.49%	
CCNC(=O)N1CCN(CCCC(c2ccc(F)cc2)c2ccc(F)cc2)CC1	-17%	
C[C@]12CCC(=O)C=C1C=C[C@@H]1[C@@H]2CC[C@@]2(C)[C@H]1CC[C@@]21CCC(=O)O1	4.49%	
CCC1(C)CC(=O)NC1=O (stereo not given)	-2.98%	
CC(=O)OCC(=O)[C@H]1CC[C@H]2[C@@H]3CCC4=CC(=O)CC[C@]4(C)[C@H]3CC[C@]12C	2.69%	
C(=C\c1ccccc1)/CN1CCN(C(c2ccccc2)c2ccccc2)CC1	1.1%	
C[N+]1(C)CCC(=C(c2ccccc2)c2ccccc2)CC1	-1.49%	
CC1CC(O)CC(C)(C)C1 (stereo not given)	-0.957%	
O=C1OCCN1/N=C/c1ccc([N+](=O)[O-])o1	-6.39%	
CCCOC(=O)c1ccc(N)cc1	14.2%	
CCn1cc(C(=O)O)c(=O)c2cc(F)c(N3CCNCC3)nc21	-1.42%	
Nc1nc(Cl)nc2c1ncn2[C@@H]1O[C@H](CO)[C@@H](O)[C@@H]1F	-7.37%	

SMILES	max activation	Potency
Nc1nccs1	-2.81%	
N#C/C(=C1\SCC(c2ccccc2Cl)S1)n1ccnc1 (stereo not given)	-0.365%	
CCc1c2c(nc3ccc(OC(=O)N4CCC(N5CCCCC5)CC4)cc13)-c1cc3c(c(=O)n1C2)COC(=O)[C@]3(O)CC	-2.7%	
CC1(C)O[C@@H]2C[C@H]3[C@@H]4CCC5=CC(=O)C=C[C@]5(C)[C@H]4[C@@H](O)C[C@]3(C)[C@]2(C(=O)CO)O1		8.91 µM (active)
O=C(NCCCN1CCOCC1)c1ccc(Cl)cc1	4.03%	
CCc1cccc(N(C)C(N)=Nc2cccc3ccccc23)c1	-1.24%	
O=C(O)C(Cc1cc(I)c(O)c(I)c1)c1ccccc1 (stereo not given)	-2.03%	
O=C(O)Cc1ccc(-c2ccccc2)cc1	-2.71%	
CC(=O)Oc1ccc2c(c1)CC[C@@H]1[C@@H]2CC[C@]2(C)[C@@H](O)CC[C@@H]12	-1.91%	
CCCCN(CCCC)CCCOC(=O)c1ccc(N)cc1	0.416%	
CO[C@H]1C=CO[C@@]2(C)Oc3c(C)c(O)c4c(O)c(c5c(c4c3C2=O)=NC2(CCN(CC(C)C)CC2)N=5)NC(=O)/C(C)=C\C=C/[C@H](C)[C@H](O)[C@@H](C)[C@@H](O)[C@@H](C)[C@H](OC(C)=O)[C@@H]1C	-0.473%	
O=C(N/N=C/c1ccc([N+](=O)[O-])o1)c1ccc(O)cc1	-12.4%	
COc1cc2[nH]c(=O)[nH]c(=O)c2cc1OC	-3.43%	
O=C(CCCN1CCC(O)(c2ccc(Br)cc2)CC1)c1ccc(F)cc1	-1.43%	
CC(C)(C)C(=O)C(Oc1ccc(Cl)cc1)n1ccnc1 (stereo not given)		12.6 µM (active)
CC(=O)CC(c1ccc([N+](=O)[O-])cc1)c1c(O)c2ccccc2oc1=O (stereo not given)	-1.52%	
CCc1nn(CCCN2CCN(c3cccc(Cl)c3)CC2)c(=O)n1CCOc1ccccc1		12.6 µM (active)
CCN(CC)CCNC(=O)c1ccc(NC(C)=O)cc1	-1.35%	
CCCCCC=CCC=CCCCCCCCC(=O)OCC	-2.8%	
CNCCCC1c2ccccc2C=Cc2ccccc21	-3.85%	
